Only some compounds are listed: those with a hit (about 3.6% of all), similar ones and a draw of the others.
Epigenetic reg = epigenetic control regulation, reporter derepression; Potency, µM (top dose mostly 53.9 µM), for inactives: at the highest dose GFP activation, usual class: activators; AID 1865; murine LDR cells, GFP reporter derepression, 30 h; hit rate 0.2% among 280,000; note: % of control where 0% means no effect; nearly all actives have a fitted effect of over 60% in size
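Derepression of a silenced CMV-GFP reporter in murine LDR cells is scored by enumerating GFP-positive cells with a laser-scanning microplate cytometer after 30 hours of treatment at 37 C.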
Sfp inh = blocks B. subtilis Sfp PPTase activity; Biochemical Sfp PPTase activity, qHTS; Potency, µM, without a hit: largest response in the series, negative = inhibition, hits mostly inhibitors; hit rate 3.5% among 310,000; AID 1490;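 note: the enzyme is Sfp with the accession as filed and its product quenches rhodamine fluorescence; 0% = enzyme reaction without inhibitor and -100% = no enzyme wells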
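With Hepes-Na pH 7.6 buffer containing 10 mM MgCl2, Sfp (15 nM) modified BHQ-2-YbbR (12.5 uM) using rhodamine-CoA (5 uM). Two reads 30 minutes apart at 525/598 nm yielded each well's rate.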
KAT2A inh = inhibitors of human GCN5L2 histone acetyltransferase; GCN5L2 HAT assay, ThioGlo1 CoA-SH fluorescence; Potency, µM (series often up to 58.9 µM), for the others: top-dose activity change, negative = inhibition, most hits filed as inhibitors; hit rate 0.21% among 390,000; note: % is set by controls: 0 for no effect and ±100 for the full control effect
Target sequence (Q92830 whole entry, looked up): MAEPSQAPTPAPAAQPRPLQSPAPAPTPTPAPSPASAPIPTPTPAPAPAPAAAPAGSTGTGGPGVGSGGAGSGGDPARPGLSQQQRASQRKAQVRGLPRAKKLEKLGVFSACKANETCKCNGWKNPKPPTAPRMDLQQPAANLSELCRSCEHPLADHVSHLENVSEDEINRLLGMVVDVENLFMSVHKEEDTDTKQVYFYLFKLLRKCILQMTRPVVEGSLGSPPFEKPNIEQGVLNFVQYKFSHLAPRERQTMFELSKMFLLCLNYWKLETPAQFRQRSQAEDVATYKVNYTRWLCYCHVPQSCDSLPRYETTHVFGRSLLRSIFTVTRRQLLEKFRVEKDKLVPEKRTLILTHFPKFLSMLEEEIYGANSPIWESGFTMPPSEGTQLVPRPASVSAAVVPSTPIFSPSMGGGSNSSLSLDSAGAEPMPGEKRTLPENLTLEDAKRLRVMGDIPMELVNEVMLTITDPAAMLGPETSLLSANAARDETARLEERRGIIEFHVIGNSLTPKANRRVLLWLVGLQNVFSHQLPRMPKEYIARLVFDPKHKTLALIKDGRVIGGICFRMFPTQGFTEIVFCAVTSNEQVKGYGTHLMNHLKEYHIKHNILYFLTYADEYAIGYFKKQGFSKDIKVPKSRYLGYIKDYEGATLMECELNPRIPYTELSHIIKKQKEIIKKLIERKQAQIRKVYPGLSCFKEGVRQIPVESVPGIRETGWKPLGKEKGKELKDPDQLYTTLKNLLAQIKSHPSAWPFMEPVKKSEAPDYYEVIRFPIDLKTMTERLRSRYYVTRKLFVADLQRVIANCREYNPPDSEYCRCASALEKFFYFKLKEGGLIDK
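ThioGlo1-coupled HAT assay: 20nM GCN5L2, 70uM acetyl-CoA, 75uM H3(1-25) peptide, pH 7.5. Fluorescence read at 340/540nm at start and after 20 min at room temperature.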
NPSR antag = neuropeptide S receptor (human) antagonism, cAMP. hit rate 1% among 220,000. Potency, µM (doses to about 38.3 µM), for inactives: at the top dose activity change, negative = inhibition, most hits filed as inhibitors. CHO-NPSR cells, cAMP TR-FRET, antagonist mode; note: % is set by controls: 0 for no effect and ±100 for the full control effect; nearly all actives have a fitted effect of over 50% in size
JMJD2E inh = blocks human JMJD2E demethylase activity. AID 2147. hit rate 1.6% among 230,000. JMJD2E catalytic domain, FDH-coupled NADH fluorescence (FDH is formaldehyde dehydrogenase). Potency, µM (highest dose often 57.1 µM), for inactives: at the top dose activity change, negative = inhibition, hits mostly inhibitors; active = well fitted inhibition curve with a large enough effect, not every such curve was filed as active; inconclusive = small, poorly fitted or top-dose-only effect, or another doubt; inactive = no such curve, though single readings can be large or run the other way;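 note: 0% = wells with enzyme and -100% = buffer wells without enzyme; nearly all actives have a fitted effect of over 50% in size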
IMPase Li cell = membrane-permeable IMPase blocker, potentiated with lithium. hit rate 0.35% among 210,000. AID 1457. CHO-M1 cells, IP1 TR-FRET (IP-One), carbachol + lithium. Potency, µM (titrated, usually from 59.4 µM), without a hit: top-dose activity, negative = IMPase inhibition, usual class: inhibitors;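 note: IP1 builds up when IMPase is blocked and the TR-FRET signal falls; plate controls were basal vehicle for no effect and high inhibitor control for full effect; nearly all actives have a fitted effect of over 50% in size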
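CHO cells stably expressing M1 receptor (2000/well) were cultured 16–30 h, then exposed to compounds with a small lithium addition for 30 min at 37C. IP1 was measured by TR-FRET competition; AC50 from Hill fits.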
Active calls of the source: *; ? = inconclusive; / = not tested or not shown; ! = repeats disagree; [ ] = remark or other dose. Unless noted, calls come from the whole dose curve; as a rule, active = well fitted curve in the direction sought with a large enough effect; inconclusive = small, poorly fitted or top-dose-only effect, or another doubt; inactive = no such curve, though single readings can be large; an effect the other way counts as inactive or inconclusive. Potency is the fitted concentration of half-maximal effect.

SMILES | Epigenetic reg | Sfp inh | KAT2A inh | NPSR antag | JMJD2E inh | IMPase Li cell
Cc1ccc(NC(=O)c2cc(N3C(=O)C=CC3=O)ccc2N2CCOCC2)cc1Cl | 2% | 4µM* | ? | ? | -1% | 14%
Cc1ccc2nc(Cl)c3cc(C(=O)NCCCN(C)Cc4ccccc4)sc3c2c1 | 5% | / | -3% | / | / | /
OC[C@@H]1O[C@H](O)[C@H](O)[C@@H](O)[C@@H]1O | / | -3% | 0% | / | / | /
CN(C)CCN(Cc1ccccc1)c1ccccn1 | 2% | 7% | 0% | -7% | 32µM*! | 8%
NS(=O)(=O)c1ccc(-c2ccc(/C=N/Nc3ccc(C(=O)O)cc3)o2)cc1 | -1% | 50µM* | -1% | -10% | ? | /
O=C(c1cccc(F)c1)N1CCC[C@@]2(CCN(Cc3nccs3)C2)C1 | / | 19% | 4% | / | / | -1%
Cc1ncc(CO)c(/C=N/NC(=O)c2ccc(Br)cc2)c1O | 1% | 25% | -20% | -3% | ? | -2%
O=C1C=C(O)c2c(O)cccc2C1=O | -1% | ? | ? | -12% | 6.3µM* | /
COc1cc(NC(=O)CSc2ncnc3sc4c(c23)CCC(C)C4)c(C(=O)O)cc1OC (stereo unspecified) | / | 45µM* | -27% | / | / | /
Cc1ccccc1CS(=O)(=O)CCC(=O)NCCCN1CCN(c2ccccc2F)CC1 | -1% | 9% | -11% | 11%[46.1 µM] | 0% | 3%[38.3 µM]
Fc1ccc(CNc2nc3c(-c4ccc(F)cc4)nnn3c3ccccc23)cc1 | 2% | / | 2% | / | / | /
CC(=O)CSCc1ccccn1 | / | / | / | / | / | 0%
COc1ccc(/C=C/C(=O)c2cc3c(cc2N)OCO3)cc1 | 0% | ? | -15% | -10% | 22µM* | 2%
O=C(O)c1ccccc1NC(=O)C1C2C=CC(C2)C1C(=O)O (stereo unspecified) | / | 20µM* | 1% | / | / | /
C[C@@H](C[C@H](N)C(=O)O)C(=O)O | 0% | 79µM* | / | / | / | 2%
CN(C)c1ccc(/C=N/n2c(-c3ccccc3Br)n[nH]c2=S)cc1 | 0% | 56µM* | -22% | -55% | ? | /
CCSc1nc2sc3c(c2c(=O)[nH]1)CCCC3 | -1% | 9% | -2% | 3%[46.1 µM] | -9% | 4%
Cc1cc(C)n2nc(-c3ccsc3-n3c(C)ccc3C)cc2n1 | -2% | 50µM* | -1% | -12%[46.1 µM] | -20% | -5%[38.3 µM]
CC[C@@H](c1ccccc1)n1c(=O)n2n(c1=O)[C@H]1[C@H](O)[C@H]3O[C@@H]3/C(=N/OCC(C)C)[C@@H]1CC2 | 0%[10.1 µM] | 0% | / | / | / | /
O=C(CSc1ncccc1-c1nc2ccccc2[nH]1)N1CCN(c2ccccc2F)CC1 | -3% | 5% | -7% | 1%[46.1 µM] | ? | 10µM*
CCOC(=O)CSC1=C(C#N)C(c2ccccc2OCC)C(C#N)C(=O)N1 (stereo unspecified) | 2% | ? | ? | ? | -2% | -41%[38.3 µM]
CCc1ccccc1NC(=O)Cn1c(=O)n(-c2ccc(C)cc2)c(=O)c2c1c1cc(C)ccc1n2C | -1% | / | -10% | / | / | /
Cc1cc(C)nc(NS(=O)(=O)c2ccc(NC(=S)NC(=O)c3cccnc3)cc2)n1 | -1% | 40µM* | -7% | -1% | 1% | -6%
CCOC(=O)CCCNC(=O)N1CCc2nc(COc3ccccc3)c3c(c2C1)CO[C@@H](C)C3 | / | 7% | / | / | -3%[11.4 µM] | -1%
CCN1/C(=C2\OC(=S)N(C)C2=O)Sc2ccccc21 | 1% | 2% | 0% | -10%[46.1 µM] | 2% | 11µM*
SMILES | Epigenetic reg | Sfp inh | KAT2A inh | NPSR antag | JMJD2E inh | IMPase Li cell
O=C1C2C(c3ccccc3)CC=CC2C(c2cccc([N+](=O)[O-])c2)N1Cc1ccccc1 (stereo unspecified) | / | 11% | / | / | / | /
Cc1sc(N)c(C(=O)c2ccccc2)c1C | 0% | 16µM* | -3% | -3% | -9% | -7%
CCOC(=O)c1cc(C#N)c(SCC(=O)OC)[nH]c1=O | 0% | 50µM* | -6% | ? | ? | /
O=C(O)C[C@H](NC(=O)CP(=O)(O)O)C(=O)O.[NH-][C@@H]1CCCC[C@@H]1[NH-].[Pt] | / | / | / | / | / | 0%
O=C(On1c(-c2ccccc2)nc2ccccc2c1=O)c1ccco1 | -1% | -28% | / | -3%[46.1 µM] | 20µM* | 2%[38.3 µM]
COc1ccc(-c2cn(-c3ccc(C)c(C)c3)c(=S)[nH]2)cc1OC | / | 79µM* | 9% | / | / | /
O=C1C2C3c4ccccc4C(c4ccccc43)C2C(=O)N1Cc1ccco1 (stereo unspecified) | -2% | 45µM* | -2% | -16%[46.1 µM] | -2% | /
COc1ccc(NC(=S)Nc2ncccc2C)cc1OC | -1% | 40µM* | -3% | -12% | ? | 8%
Cc1cc(C)c(Nc2nc3ccccc3n3c(C)nnc23)c(C)c1 | 5% | / | -1% | / | / | /
C=CC[C@@H]1[C@H](O)CC[C@@]2(C)[C@H]1CC[C@@H]1[C@@H]2CC[C@]2(C)C([C@H](C)CCCC(C)C)CC[C@@H]12 (stereo partly specified) | 1% | 9% | -15% | / | / | 4%
O=C(/C=C/c1ccc2c(c1)OCO2)c1ccccn1 | 1% | 32µM* | -9% | -13% | ? | /
O=Cc1ccc(O)c2ncccc12 | ? | 25% | -3% | ? | 3.2µM* | /
N#CCN1CCC(c2cc(-c3ccco3)n[nH]2)CC1 | -4% | 11µM* | 0% | 5% | -28% | ?
COc1ccccc1-c1n[nH]c(=S)n1Cc1ccccc1 | / | 10% | -9% | / | / | /
COc1ccc(CN2C(=O)c3cccnc3C2Nc2cc(Cl)c(OC)cc2OC)cc1 (stereo unspecified) | 3% | -27% | -4% | -26%[46.1 µM] | 16µM* | -2%[38.3 µM]
Cc1ccc(Nc2c(-c3ccccn3)nc3ccc(C)cn23)cc1 | -5% | -6% | -6% | 10µM* | 4% | 19%
CCN(CC)CCNC(=O)c1ccc(NC(=O)c2cccc(S(=O)(=O)Nc3ccc(C)cc3)c2)cc1 | 0% | 40µM* | -4% | -25% | 0% | 22%
CC(=O)Nc1ccc(S(=O)(=O)NNC(=O)COc2cccc(C)c2)cc1 | -1% | 79µM* | -17% | -3%[46.1 µM] | ? | -2%[38.3 µM]
CCC/C=C1\CCCOC(C(=O)NCc2ccc(C)o2)(C(F)(F)F)C1 (stereo unspecified) | / | 50µM* | / | / | / | /
CC/C=C\C/C=C\C/C=C\C/C=C\C/C=C\C/C=C\CCC(=O)O[C@H](COCCCCCCCCCCCCCCCC)COP(=O)([O-])OCC[N+](C)(C)C | -1% | 3% | / | / | -5% | -11%
N#C/C(=C\c1ccc(-c2cc(Cl)ccc2Cl)o1)C(=O)Nc1ccccc1C(=O)O | 0% | / | -7% | / | / | /
CCOC(=O)C1CCN(C(=O)Nc2ccc3c(c2)nc(C)n3C)CC1 | -1% | 15% | 0% | -6%[46.1 µM] | ? | 34%[38.3 µM]
COc1cccc(NC2C=CS(=O)(=O)C2)c1 (stereo unspecified) | -2% | 15% | -3% | 21%[46.1 µM] | -9% | -2%
